Data published in the supplement of paper PMC6331611.
“And” between values parts separate entries of the source, which are not always exact repeats. Identical values can stand only once. ± gives the standard deviation of the averaged measurements. In all, about 1,600 compounds were measured (“normalized intracellular growth (luminescence, IQM-normalized) in RAW264.7 macrophages”: median about 1, lowest 2% from about 0.43 on). Shown is part of a subset that was picked to be rich in the lowest values.

System: Salmonella enterica serovar Typhimurium SL1344
Assay: normalized intracellular growth (luminescence, IQM-normalized) in RAW264.7 macrophages (fraction of plate interquartile mean); higher = more bacterial growth (less inhibition)
Details: 10 µM

Structure (SMILES) | normalized intracellular growth (time point: T3 (3 h)) | normalized intracellular growth (time point: Tfinal (~6 h))
FC(F)(Cl)C(F)(F)Cl | 1.02 ± 0.023 | 0.675 ± 0.21
O=C1C2CC3CC1CC(O)(C3)C2 | 1 ± 0.017 | 1.06 ± 0.065
CC(C)(CO)[C@@H](O)C(=O)NCCC(=O)NCCSSCCNC(=O)CCNC(=O)[C@H](O)C(C)(C)CO | 0.981 ± 0.048 | 0.976 ± 0.089
CC1=C(C)C(=O)C(C(CCCCCC(=O)O)c2ccccc2)=C(C)C1=O (centres undefined) | 0.994 ± 0.042 | 1.18 ± 0.085
NCCCC(=O)O [gamma-AMINOBUTYRIC ACID] | 0.9762 ± 0.0094 | 1.05 ± 0.096
CCCCCCOC(=O)NC(=N)c1ccc(NCc2nc3cc(C(=O)N(CCC(=O)OCC)c4ccccn4)ccc3n2C)cc1 | 1.02 ± 0.01 | 0.97 ± 0.034
C[C@@H]1CN(c2c(F)c(F)c3c(=O)c(C(=O)O)cn(C4CC4)c3c2F)C[C@H](C)N1 | 0.986 ± 0.025 | 0.0257 ± 0.0074
CC1CCc2cc(F)cc3c(=O)c(C(=O)O)cn1c23 (centres undefined) | 0.937 ± 0.026 | 0.389 ± 0.025
C[C@@H]1NC(=O)[C@@H](N)CNC(=O)[C@H](C2CCNC(=N)N2)NC(=O)/C(=C/NC(N)=O)NC(=O)[C@H](CNC(=O)CC(N)CCCN)NC1=O.N=C1NCC[C@H]([C@@H]2NC(=O)/C(=C/NC(N)=O)NC(=O)[C@H](CNC(=O)C[C@@H](N)CCCN)NC(=O)[C@H](CO)NC(=O)[C@@H](N)CNC2=O)N1 | 0.976 ± 0.016 | 0.966 ± 0.059
O=C([O-])C(O)[C@H](O)[C@@H](O)[C@H](O)[C@H](O)CO.O=C([O-])C(O)[C@H](O)[C@@H](O)[C@H](O)[C@H](O)CO.[Ca+2] (some centres undefined) | 1.04 ± 0.019 | 1.06 ± 0.18
NC[C@@H]1CC[C@@H](N)[C@@H](O[C@H]2[C@H](O)[C@@H](O[C@H]3O[C@H](CO)[C@@H](O)[C@H](N)[C@H]3O)[C@H](N)C[C@@H]2N)O1 | 1.04 ± 0.023 | 0.976 ± 0.13
CCOc1ccc(NC(=O)CC(C)O)cc1 (centres undefined) | 0.969 ± 0.045 | 1.202 ± 0.0076
CC1=CC(=O)NS(=O)(=O)O1 | 1.06 ± 0.077 | 1.04 ± 0.089
CN1CCN(c2c(F)cc3c(=O)c(C(=O)O)cn4c3c2SCC4)CC1 | 0.982 ± 0.061 | 0.095 ± 0.094
S=C1SCN(Cc2ccccc2)CN1Cc1ccccc1 | 1.01 ± 0.087 | 0.779 ± 0.14
CCC(=O)Oc1ccc2c(c1)CC[C@@H]1[C@@H]2CC[C@]2(C)[C@@H](OC(=O)CC)CC[C@@H]12 | 0.977 ± 0.092 | 0.934 ± 0.089
CC(=O)OCC(=O)[C@@]1(O)[C@H](OC(C)=O)C[C@H]2[C@@H]3CCC4=CC(=O)C=C[C@]4(C)[C@@]3(F)[C@@H](O)C[C@@]21C | 0.823 ± 0.07 | 1.2 ± 0.034
CCn1cc(C(=O)O)c(=O)c2cc(F)c(N3CCNCC3)cc21 | 1.07 ± 0.028 | 1.19 ± 0.029
NCC(=O)CCC(=O)O | 1.09 ± 0.029 | 1.02 ± 0.042
Nc1nc(/C(=C/CC(=O)O)C(=O)N[C@@H]2C(=O)N3C(C(=O)O)=CCS[C@H]23)cs1 | 0.951 ± 0.059 | 0.0259 ± 0.0032
Nc1ccn([C@@H]2O[C@H](CO)[C@@H](O)[C@@H]2O)c(=O)n1 | 0.9664 ± 0.0095 | 0.997 ± 0.037
CC1=C(C(=O)O)N2C(=O)[C@@H](NC(=O)[C@H](N)c3ccc(O)cc3)[C@H]2SC1 | 0.982 ± 0.0066 | 0.831 ± 0.018
CC(C)CCCC(C)NC(C)C (centres undefined) | 1 ± 0.017 | 0.999 ± 0.11
COc1cc([C@@H]2c3cc4c(cc3[C@@H](O[C@@H]3O[C@@H]5CO[C@@H](c6cccs6)O[C@H]5[C@H](O)[C@H]3O)[C@H]3COC(=O)[C@H]23)OCO4)cc(OC)c1O | 1.1 ± 0.049 | 1.016 ± 0.0097
NCC(O)CC(=O)O (centres undefined) | 0.966 ± 0.067 | 1.03 ± 0.12
COc1cc(Cc2cnc(N)nc2N)cc(OC)c1OC | 0.563 ± 0.068 | 0.155 ± 0.025

Structure (SMILES) | normalized intracellular growth (time point: T3 (3 h)) | normalized intracellular growth (time point: Tfinal (~6 h))
C[C@H]1COc2c(N3CCN(C)CC3)c(F)cc3c(=O)c(C(=O)O)cn1c23 | 1.245 ± 0.0094 | 0.00765 ± 0.001
CN1CC(=O)NC1=N | 1.03 ± 0.02 | 1.1 ± 0.1
CN(C)CC[C@@H](c1ccc(Cl)cc1)c1ccccn1 | 1 and 1.05 | 1.01 and 0.736
O=c1[nH]cnc2c1ncn2[C@@H]1O[C@H](CO)[C@@H](O)[C@H]1O | 0.917 ± 0.048 | 0.976 ± 0.13
O=C(O)c1cn(-c2ccc(F)cc2)c2cc(N3CCNCC3)c(F)cc2c1=O | 1.1 ± 0.081 | 0.00781 ± 0.0016
O=C(O)CN(CCN(CC(=O)O)CC(=O)O)CC(=O)O.[Na+].[Na+].[Na+] | 1.03 ± 0.021 | 1.54 ± 0.093
CC(=O)N(c1onc(C)c1C)S(=O)(=O)c1ccc(N)cc1 | 0.951 ± 0.011 | 1.02 ± 0.17
N[C@H]1C(O)O[C@H](CO)[C@@H](O)[C@@H]1O (some centres undefined) | 0.967 ± 0.045 | 0.999 ± 0.058
CCCCC(=O)N(Cc1ccc(-c2ccccc2-c2nnn[nH]2)cc1)[C@H](C(=O)O)C(C)C | 0.881 ± 0.033 | 0.239 ± 0.016
CC1COc2c(N3CCN(C)CC3)c(F)cc3c(=O)c(C(=O)O)cn1c23 (centres undefined) | 0.856 ± 0.034 | 0.134 ± 0.0023
CC1(C)S[C@@H]2[C@H](N3C(=O)[C@@H](c4ccccc4)NC3(C)C)C(=O)N2[C@H]1C(=O)O | 1 ± 0.031 | 0.974 ± 0.056
CC[n+]1c(-c2ccccc2)c2cc(N)ccc2c2ccc(N)cc21 | 0.993 ± 0.05 | 1.13 ± 0.11
CN(C)c1cnccn1 | 0.967 ± 0.046 | 0.904 ± 0.32
CCN(CC)CCNC(=O)c1ccc(NC(C)=O)cc1 | 1.03 ± 0.065 | 1 ± 0.12
CS(=O)(=O)c1ccc([C@@H](O)[C@@H](CF)NC(=O)C(Cl)Cl)cc1 | 1.27 ± 0.096 | 0.22 ± 0.17
N[C@@H](Cc1ccc(O)cc1)C(=O)O | 0.934 ± 0.037 | 0.846 ± 0.31
CO/N=C(\C(=O)N[C@@H]1C(=O)N2C(C(=O)OC(C)OC(C)=O)=C(COC(N)=O)CS[C@H]12)c1ccco1 (some centres undefined) | 1.09 ± 0.063 | 0.977 ± 0.23
CCC/C=C\C=C/C(=O)N[C@@H](CC(N)=O)C(=O)NC(CC(N)=O)C(=O)N[C@@H](C(=O)N[C@H](CCCN)C(=O)N[C@@H](C(=O)N[C@@H](C(=O)N[C@@H](C(=O)N[C@H](C(=O)N[C@@H](Cc1ccccc1)C(=O)N[C@H](CCCN)C(=O)NC(C(=O)N[C@H](C(=O)NC(C(=O)NCC(=O)N[C@@H](CC(C)C)C(=O)N[C@H](C)C(=O)NC(C(=O)O)C1CCC(O)C(Cl)C1)C1CCC(O)CC1)[C@H](C)O)C1CCC(O)CC1)[C@H](C)O)C1CCC(O)CC1)C1CCC(O)CC1)[C@H](C)O)C1CCC(O)CC1 (some centres undefined) [RAMOPLANIN [A2 shown; 2mM]] | 0.984 ± 0.051 | 1.17 ± 0.15
NCCCC(O)(P(=O)(O)O)P(=O)(O)O | 0.994 ± 0.083 | 1.12 ± 0.14
CCCCCCCCCCCCCCCC(=O)OC[C@@H](NC(=O)C(Cl)Cl)[C@H](O)c1ccc([N+](=O)[O-])cc1 | 1.04 ± 0.037 | 0.822 ± 0.14
C[C@H]1[C@H](OC(=O)CCC(=O)O)O[C@@H]2O[C@@]3(C)CC[C@H]4[C@H](C)CC[C@@H]1[C@@]24OO3 | 0.899 ± 0.045 | 0.869 ± 0.028
COc1ccc(C(=O)c2ccccc2O)c(O)c1 | 1 ± 0.047 | 1.24 ± 0.031
CCCCC(CC)CN=C(N)N=C(N)NCCCCCCNC(N)=NC(N)=NCC(CC)CCCC (centres undefined) | 0.994 ± 0.063 | 1.1 ± 0.035
CCCCC(CC)COC(=O)CC(C(=O)OCC(CC)CCCC)S(=O)(=O)O (centres undefined) | 0.943 ± 0.069 | 0.958 ± 0.027
CN(C)c1ccc(C(=C2C=CC(=[N+](C)C)C=C2)c2ccc(N(C)C)cc2)cc1 | 0.8927 ± 0.0022 | 0.931 ± 0.03
C[C@H](N[C@@H](CCc1ccccc1)C(=O)O)C(=O)N1Cc2ccccc2C[C@H]1C(=O)O | 1.03 ± 0.079 | 1.08 ± 0.12
